PubChem BioAssay (EPA / NIEHS)
Active and inactive are the calls of the source. Rule for the calls: active = hit-call score of the fitted dose curve at least 0.9, where 1 is the maximum; inactive = score below 0.9.

read-out: Urokinase-type plasminogen activator receptor (uPAR), PLAUR (gene 5329); assay: BSK_CASM3C_uPAR: BioMAP Diversity Plus: CASM3C Assay for Urokinase-type plasminogen activator receptor (uPAR) Biomarker Activity (AID 2283054); settings: primary human coronary artery smooth muscle cells; actives raise or lower the signal;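 note: cell-surface uPAR protein level quantified by ELISA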

| SMILES | outcome | AC50 |
| --- | --- | --- |
| Oc1ccccc1 | inactive |  |
| COc1cc(C(=O)NC2CCN(C)CC2)ccc1Nc1ncc2c(n1)N(C1CCCC1)CC(F)(F)C(=O)N2C |  | 24.2 µM (active) |
| C[C@]12CC[C@@H]3c4ccc(O)cc4CC[C@H]3[C@@H]1CCC2=O | inactive |  |
| CN(C)C(=O)C1(N2CCCCC2)CCN(CC[C@@]2(c3ccc(Cl)c(Cl)c3)CN(C(=O)c3ccccc3)CCO2)CC1 |  | 24.4 µM (active) |
| CN(C)c1ccc(C(=C2C=CC(=[N+](C)C)C=C2)c2ccc(N(C)C)cc2)cc1 |  | 1.54 µM (active) |
| O=C(O)Cn1c(=O)n(Cc2ccc(Br)cc2F)c(=O)c2ccc(Cl)cc21 | inactive |  |
| CCCCCCCCOC(=O)c1cc(O)c(O)c(O)c1 |  | 34.2 µM (active) |
| O=C(OCCCCCCOC(=O)c1ccccc1)c1ccccc1 | inactive |  |
| O=C(O)c1ccccc1C(=O)OCc1ccccc1 | inactive |  |
| Cc1ccc2oc(CN(Cc3ccccc3)C(=O)Nc3c(F)cc(F)cc3F)c(-c3ccc(Cl)cc3)c2c1 | inactive |  |
| Cc1oc2c(NC(=O)c3c(Cl)cccc3Cl)cccc2c1C(C)(C)O | inactive |  |
| c1ccc2n[nH]nc2c1 | inactive |  |
| CC[C@@H]1C[C@H](N(Cc2cc(C(F)(F)F)cc(C(F)(F)F)c2)C(C)=O)c2cc(C(F)(F)F)ccc2N1C(=O)OC(C)C | inactive |  |
| CO[C@H]1/C=C/O[C@@]2(C)Oc3c(C)c(O)c4c(O)c(c(/C=N/N5CCN(C)CC5)c(O)c4c3C2=O)NC(=O)/C(C)=C\C=C\[C@H](C)[C@H](O)[C@@H](C)[C@@H](O)[C@@H](C)[C@H](OC(C)=O)[C@@H]1C | inactive |  |
